# According to PubChem BioAssay (Tox21):
# Several values for one entry are separate records, joined by “and”; a condition that tells them apart may be missing. Equal values may be shown once. Inconclusive results are not listed. A call without a number means that no potency is given here. More than one record can exist for a structure, and the calls need not agree. Activity calls are given as the source filed them. Unless noted, calls come from the whole dose curve; as a rule, active = well fitted curve in the direction sought with a large enough effect in the repeat runs; inconclusive = weak or mixed curves; inactive = no such curve, though single readings can be large; an effect the other way counts as inactive or inconclusive.
# Key:
# [1] = qHTS assay to identify small molecule agonists of the vitamin D receptor (VDR) signaling pathway - cell viability counter screen (AID 743224); note: series mostly up to about 63 µM; nearly all actives have a fitted effect of over 50% in size
# In short: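 VDR-bla cells, 4 h after plating, exposed to compounds for 16 h at 37C; viability then read in the same wells as CellTiter-Glo luminescence after 30 min at room temperature, following the bla FRET read.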
# [2] = qHTS assay to identify small molecule antagonists of the vitamin D receptor (VDR) signaling pathway - cell viability counter screen (AID 743225); note: nearly all actives have a fitted effect of over 50% in size
# In short: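 In this counter screen, VDR-bla HEK 293T cells receive test compound plus 3 nM final calcitriol for 16 h at 37C. Room-temperature steps of 2 h with the beta-lactamase substrate, then 30 min with CellTiter-Glo, precede the luminescence read.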
# [3] = qHTS assay to identify small molecule agonists of the NFkB signaling pathway (AID 1159509; active = well fitted curve in the direction sought with a large enough effect in the signal ratio in the repeat runs, not every such curve was filed as active; the % refers to the signal ratio; note: series mostly up to about 61 µM)
# In short: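 NFkB-bla ME-180 cells with a beta-lactamase reporter under an NF-kB response element were plated overnight, treated with compounds in DMSO for 5 hr at 37 C, then loaded with FRET substrate for 1.5 hr at room temperature.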
# [4] = qHTS assay to identify small molecule agonists of the NFkB signaling pathway - cell viability counter screen (AID 1159515; calls by dose curve; note: series mostly up to about 61 µM; nearly all actives have a fitted effect of over 55% in size)
# In short: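 NFkB-bla ME-180 cells, 2,000/well, plated overnight at 37 C; compound added for 5 hr at 37 C. Viability read in the same wells as the bla reporter, by CellTiter-Glo luminescence after 30 min at room temperature.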
# [5] = qHTS assay to identify small molecule agonists of the endoplasmic reticulum stress response signaling pathway (AID 1159516; active = well fitted activation curve with a large enough effect in the signal ratio in the repeat runs, not every such curve was filed as active; the % refers to the signal ratio)
# In short: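 CellSensor ESRE-bla HeLa cells, 1,500 per well, plated overnight, then exposed to compounds for 5 hr at 37 C. Beta-lactamase reporter read with LiveBLAzer B/G FRET substrate after 2 hr at room temperature, 405 nm excitation, 460 and 530 nm emission.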
# [6] = qHTS assay to identify small molecule antagonists of the retinoid-related orphan receptor gamma (ROR-gamma) signaling pathway - cell viability counter screen (AID 1159520); note: nearly all actives have a fitted effect of over 50% in size
# In short: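 Tet-on ROR gamma CHO cells were given compounds for 2 hr, then doxycycline hyclate at 1 uM final, and incubated 16 hr at 37 C. Viability was measured as ATP content by CellTiter-Glo luminescence.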
# [7] = qHTS assay to identify small molecule agonists of the AP-1 signaling pathway - cell viability counter screen (AID 1159525; calls by dose curve; note: nearly all actives have a fitted effect of over 55% in size)
# In short: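 AP-1-bla ME-180 cells in Opti-MEM with 0.5% dialyzed FBS, compound exposure 5 h at 37 C in 15-point titration. Viability read in the same wells as ATP content by CellTiter-Glo luminescence, normalised to tetra-n-octylammonium bromide and DMSO controls.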
# [8] = qHTS assay to identify small molecule agonists of the AP-1 signaling pathway (AID 1159526; calls by dose curve)
# [9] = molecular target: Retinoic acid receptor RXR-alpha (Homo sapiens) (UniProt P19793); assay: qHTS assay to identify small molecule agonists of the RXR signaling pathway (AID 1159527; calls by dose curve; note: nearly all actives have a fitted effect of over 35% in size; note: potency is the fitted concentration of half-maximal effect)
# In short: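 Fluorescence ratio readout (460 vs 530 nm) from GeneBLAzer RXR-alpha HEK 293T cells after 16 hr compound treatment; cells seeded 5 hr beforehand in low-serum, charcoal-stripped medium.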
# [10] = qHTS assay to identify small molecule agonists of the RXR signaling pathway - cell viability counter screen (AID 1159529);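 note: HEK 293T cells carrying an RXR-alpha UAS beta-lactamase reporter; series mostly up to about 77 µM; nearly all actives have a fitted effect of over 50% in size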
# In short: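 Viability read-out for the RXR-alpha agonist qHTS: luminescent CellTiter-Glo signal after 30 min at RT. HEK 293T bla reporter cells, 2% charcoal-stripped FBS, 16 hr compound incubation; tetraoctyl ammonium bromide as cytotoxic control.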
# [11] = qHTS assay to identify small molecule antagonists of the retinoid acid receptor (RAR) signaling pathway - cell viability counter screen (AID 1159551); note: nearly all actives have a fitted effect of over 35% in size
# In short: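 C3RL4 RARE-luciferase cells, 1,000/well, incubated overnight, then dosed with compound plus 1 uM retinol (final). After 6 hr at 37 C, viability read by CellTiter-Glo ATP luminescence following 30 min at room temperature.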
# [12] = qHTS assay to identify small molecule antagonists of the retinoic acid receptor (RAR) signaling pathway (AID 1159552; note: nearly all actives have a fitted effect of over 50% in size; note: potency is the fitted concentration of half-maximal effect)
# In short: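 Using a RARE-driven luciferase construct in C3RL4 cells, retinol at 1 uM final provided the agonist stimulus while compounds were co-applied. After 6 hours at 37 C, luminescence was recorded to flag inhibitors of retinol signaling.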
# [13] = qHTS assay to identify small molecule agonists of the retinoic acid receptor (RAR) signaling pathway (AID 1159553); note: potency is the fitted concentration of half-maximal effect
# In short: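 C3RL4 RARE-luciferase cells were seeded at 1,000/well and grown overnight at 37 C, then exposed to compounds for 6 hr at 37 C, 5% CO2. Luciferase reagent was added and luminescence was read after 30 min at room temperature.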
# [14] = qHTS assay to identify small molecule agonists of the endoplasmic reticulum stress response signaling pathway - cell viability counter screen (AID 1159517; calls by dose curve; note: nearly all actives have a fitted effect of over 50% in size; note: potency is the fitted concentration of half-maximal effect)
# In short: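 Counter-screen wells were identical to the reporter wells. Cells were plated at 1,500 per well and dosed for 5 hr, then read for luminescence 30 min after CellTiter-Glo addition.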
# [15] = molecular target: Nuclear receptor ROR-gamma (Homo sapiens) (UniProt P51449); assay: qHTS assay to identify small molecule antagonists of the retinoid-related orphan receptor gamma (ROR-gamma) signaling pathway (AID 1159521; note: nearly all actives have a fitted effect of over 50% in size; note: potency is the fitted concentration of half-maximal effect)
# In short: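 Screening format: cell-based luciferase reporter in CHO cells with doxycycline-inducible RORγ. Compound pre-exposure lasts 2 h, doxycycline is 1 uM final, induction runs 16 h at 37 C, and ONE-Glo luminescence is read.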
# [16] = qHTS assay to identify small molecule antagonists of the estrogen related receptor signaling pathway with the pleiotropic PPARgamma coactivator (PGC) cell viability counter screen (AID 1224822;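 note: series mostly up to about 46 µM; viability read after 17.5 h compound exposure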)
# In short: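 PGC/ERR cells rested 6 h, then compound-treated 17.5 h at 37 C. CellTiter-Fluor added for 30 min at 37 C, viability measured by fluorescence intensity.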
# [17] = qHTS assay to identify small molecule antagonists of the estrogen related receptor (ERR) signaling pathway (AID 1224819)
# In short: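 ERR reporter cell line (NTP) plated at 2,000 cells/well, settled 6 h at 37C/5% CO2, then exposed to LOPAC compounds for 18 h at 37C. One-Glo luciferase luminescence read after 30 min at room temperature.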
# [18] = qHTS assay to identify small molecule agonists of the estrogen related receptor (ERR) signaling pathway (AID 1224820)
# In short: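 ERR reporter cells (NTP line) plated 2,000/well, incubated 6 h at 37 C/5% CO2, then pinned with compounds in DMSO and held 18 h at 37 C. One-Glo added; luminescence read after 30 min at room temperature.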
# [19] = tested on: estrogen-related receptor alpha (ERRalpha) with PGC-1alpha coactivator, human; assay: qHTS assay to identify small molecule antagonists of the estrogen related receptor signaling pathway with the pleiotropic PPARgamma coactivator (PGC) (AID 1224821; calls by dose curve)
# In short: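 Cells engineered for PGC/ERR signalling (line from NTP) were plated 6 h at 37 C/5% CO2, then exposed to DMSO-dissolved compound for 18 h at 37 C. Luciferase activity was read by One-Glo luminescence after 30 min at room temperature.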
# [20] = qHTS assay to identify small molecule agonists of the estrogen related receptor signaling pathway with the pleiotropic PPARgamma coactivator (PGC) (AID 1224823)
# In short: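 PGC/ERR reporter cells were seeded, rested 6 h at 37 C/5% CO2, then exposed to compounds in DMSO by pin transfer for 18 h at 37 C. Luciferase activity was read as luminescence after One-Glo reagent and 30 min at room temperature.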
# Sequence of Retinoic acid receptor RXR-alpha (Homo sapiens) (P19793 whole entry, looked up): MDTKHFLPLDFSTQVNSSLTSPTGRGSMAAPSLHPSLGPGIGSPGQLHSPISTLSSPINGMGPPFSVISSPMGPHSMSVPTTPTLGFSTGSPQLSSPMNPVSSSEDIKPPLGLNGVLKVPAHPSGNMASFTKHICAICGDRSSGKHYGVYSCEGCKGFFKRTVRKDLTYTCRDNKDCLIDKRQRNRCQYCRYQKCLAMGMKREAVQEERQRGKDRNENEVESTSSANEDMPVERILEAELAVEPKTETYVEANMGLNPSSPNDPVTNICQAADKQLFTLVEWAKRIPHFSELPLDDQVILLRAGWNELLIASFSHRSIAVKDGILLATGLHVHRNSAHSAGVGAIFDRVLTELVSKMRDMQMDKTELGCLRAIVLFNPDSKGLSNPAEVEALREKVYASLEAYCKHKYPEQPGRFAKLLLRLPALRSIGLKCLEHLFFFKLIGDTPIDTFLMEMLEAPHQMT
Compound,Potency [1],outcome [2],outcome [3],outcome [4],outcome [5],outcome [6],outcome [7],Potency [8],Potency [9],Potency [10],outcome [11],Potency [12],Potency [13],Potency [14],Potency [15],outcome [16],Potency [17],outcome [18],outcome [19],outcome [20]
O=C(O)CN(CC(=O)O)CC(=O)O,inactive,inactive,inactive,inactive,inactive,inactive,inactive,inactive,inactive,inactive,inactive,inactive,inactive,–,–,–,–,–,–,–
C1CNCCN1,inactive,–,inactive,inactive,inactive,inactive,inactive,inactive,11.3 µM (active) and inactive,inactive,inactive,inactive,inactive,–,–,–,–,–,–,–
CC(C)CC(C)CC(O)CC(C)C (configuration not stated),inactive,inactive,inactive,inactive,–,inactive,inactive,inactive,inactive,inactive,inactive,inactive,inactive,inactive,inactive,–,–,–,–,–
O=c1c(-c2ccc(O)cc2)coc2cc(O)cc(O)c12,inactive,–,inactive,inactive,inactive,inactive,inactive,inactive,–,inactive,inactive,inactive,1.9 µM (active) and 1.37 µM (active) and 2.37 µM (active),–,–,inactive,–,–,–,–
N[C@@H](Cc1c[nH]c2ccccc12)C(=O)O,inactive,inactive,inactive,inactive,inactive,inactive,inactive,inactive,inactive,inactive,inactive,inactive,inactive,–,–,inactive,–,–,–,–
O=C(OCc1ccccc1)c1ccccc1,inactive,–,inactive,inactive,–,inactive,inactive,inactive,inactive,inactive,inactive,inactive,2.43 µM (active) and 29.8 µM (active),inactive,inactive,–,–,–,–,–
C=CCOC(=O)CC(C)C,inactive,inactive,inactive,inactive,–,inactive,inactive,inactive,inactive,inactive,inactive,inactive,inactive,inactive,inactive,–,–,–,–,–
C#C[C@]1(O)CC[C@H]2[C@@H]3CCC4=CC(=O)CC[C@@H]4[C@H]3CC[C@@]21CC,inactive,–,inactive,inactive,–,inactive,inactive,inactive,inactive,inactive,inactive,–,–,inactive,48.6 µM (active) and inactive,–,–,–,–,–
COc1cc(C=O)ccc1O,inactive,inactive,inactive,inactive,–,inactive,inactive,inactive,inactive,inactive,inactive,inactive,inactive,inactive,inactive,–,–,–,–,–
COCCOCCOC,inactive,–,inactive,inactive,inactive,inactive,inactive,inactive,inactive,inactive,inactive,inactive,inactive,–,–,–,–,–,–,–
CC(O)COc1ccccc1 (configuration not stated),inactive,–,inactive,inactive,inactive,inactive,inactive,inactive,inactive,inactive,inactive,inactive,inactive,–,–,–,–,–,–,–
CC1=NN(c2ccccc2)C(=O)C1,inactive,–,inactive,inactive,–,inactive,inactive,inactive,inactive,inactive,inactive,inactive,inactive,inactive,inactive,–,–,–,–,–
Cc1cccc2ccccc12,inactive,inactive,inactive,inactive,inactive,inactive,inactive,inactive,inactive,inactive,inactive,inactive,inactive,–,inactive,–,–,–,–,–
CC(=O)OC/C=C(C)/C=C/C=C(C)/C=C/C1=C(C)CCCC1(C)C,inactive,–,inactive,inactive,inactive,inactive,inactive,inactive,–,inactive,inactive,–,–,–,–,–,–,–,–,–
CN(C)Cc1cc(CN(C)C)c(O)c(CN(C)C)c1,inactive,inactive,inactive,inactive,inactive,inactive,inactive,inactive,inactive,inactive,inactive,inactive,inactive,–,inactive,–,–,–,–,–
CC(C)(C)CC(C)(C)c1ccc(O)c(-n2nc3ccccc3n2)c1,inactive,inactive,inactive,inactive,inactive,inactive,inactive,inactive,–,–,inactive,inactive,inactive,–,49.2 µM (active) and inactive,–,–,–,–,–
COC1=CC(=O)C[C@@H](C)[C@]12Oc1c(Cl)c(OC)cc(OC)c1C2=O,inactive,inactive,inactive,inactive,–,inactive,inactive,inactive,inactive,inactive,inactive,9.6 µM (active),inactive,inactive,8.56 µM (active) and 19.3 µM (active) and inactive,–,–,–,–,–
O=C(O)Cc1cccc2ccccc12,inactive,–,inactive,inactive,inactive,inactive,inactive,inactive,inactive,inactive,inactive,–,–,–,–,inactive,–,–,–,–
c1ccc2[nH]c(-c3cscn3)nc2c1,inactive,–,inactive,inactive,inactive,inactive,inactive,inactive,1.1 µM (active) and inactive,inactive,inactive,inactive,8.69 µM (active) and 2.43 µM (active) and 5.31 µM (active),–,inactive,–,–,–,–,–
NC(=O)N/N=C/c1ccc([N+](=O)[O-])o1,inactive,–,inactive,inactive,–,inactive,inactive,inactive,inactive and 13.8 µM (active),inactive,inactive,–,–,inactive and 49 µM (active),inactive,inactive,inactive,inactive,inactive,inactive
